# Compound activity (PubChem BioAssay)
# This is a sample that favours compounds with a hit; in the whole collection about 5.6% have one here.
# Cardio protect: protects H9c2 cardiomyocytes from peroxide injury. protection from H2O2 cell death, % at 20 µM. H2O2 injury protection, ATPLite, 2 h. 360,000 tested, 0.63% active;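 active = compounds giving at least 50% protection of heart cells from peroxide-induced death in the single-dose screen, raw or plate-pattern-corrected value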;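 also: 0% = DMSO wells with peroxide and 100% = DMSO wells without peroxide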
# PHOSPHO1 inh: blocks human PHOSPHO1 phosphatase activity; Q8TCT1; recombinant PHOSPHO1, absorbance phosphatase assay; inhibition, % at 13.3 µM; 290,000 tested, 1.1% active; AID 1565; in the data active = inhibition above about 60%
# Target sequence (Q8TCT1 whole entry, looked up): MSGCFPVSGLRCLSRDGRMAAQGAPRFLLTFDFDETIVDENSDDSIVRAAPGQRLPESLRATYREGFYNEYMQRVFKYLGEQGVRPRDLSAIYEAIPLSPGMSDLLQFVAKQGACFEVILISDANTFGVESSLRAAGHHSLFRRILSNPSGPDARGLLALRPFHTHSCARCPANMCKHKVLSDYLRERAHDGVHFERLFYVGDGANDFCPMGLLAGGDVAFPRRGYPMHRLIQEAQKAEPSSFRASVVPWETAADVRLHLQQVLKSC
# PfGluPho inh: PfG6PD (Plasmodium falciparum) enzyme inhibition; PfGluPho enzyme, NADPH resazurin-diaphorase fluorescence; 350,000 tested, 0.78% active; inhibition, % at 20 µM; AID 504690;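 active = inhibition reaching at least a set limit at 20 µM in the primary screen, cut at about 59% in these data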;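 also: 0% = DMSO wells with substrate and 100% = DMSO wells lacking glucose-6-phosphate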
# ALR H2O2 inh: blocks human ALR sulfhydryl oxidase activity; purified ALR, DTT oxidation, H2O2 HRP-luminol luminescence; inhibition, % (no concentration beside the values); P55789; 290,000 tested, 3.8% active;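 active = mean replicate inhibition above about 79%, with every replicate also reaching it, limit read from the data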
# PfM18AAP inh: blocks P. falciparum M18 aspartyl aminopeptidase; recombinant PfM18AAP, H-Glu-NHMec fluorogenic cleavage; inhibition, % at 7.35 µM; 290,000 tested, 1.2% active; AID 1822;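 active = inhibition above the campaign mean inhibition over all tested compounds plus 3 SD, cut at about 28% in these data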;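 also: 0% = plate median of test compound wells and 100% = 2 mM ZnCl2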
# The depositor's hits bear a star; x = no result given.
SMILES,Cardio protect,PHOSPHO1 inh,PfGluPho inh,ALR H2O2 inh,PfM18AAP inh
COc1cc(C(=O)Nc2nnc(C3=COCCO3)o2)cc(OC)c1OC,6,24,-1,-3,5
CC[n+]1ccccc1/C=C/c1ccc(N(C)C)cc1,-15,9,1,x,0
COc1ccccc1NC(=S)Nc1ccccn1,0,-1,13,82*,21
C=CCOc1ccccc1CNc1ccc2[nH]c(=O)[nH]c2c1,-7,19,56,99*,-63
CC(C)(C)Cc1c(-c2ccc(C#N)cc2)nc2ccc(Cl)cn12,7,x,36,x,x
S=C(Nc1ccc(Br)cc1Cl)NN1CCOCC1,-3,43,-9,17,-17
CCN(CCNC(=O)c1ccc(CSc2nc3ccncc3[nH]2)cc1)c1ccccc1,-15,-21,6,98*,7
CSc1nc(O)c(C(c2ccc(OC(C)C)cc2)c2c(O)nc(SC)[nH]c2=O)c(=O)[nH]1,8,x,-17,23,x
CN(C)C=Nc1nonc1-c1ncn[nH]1,3,41,1,-9,30*
CC(C)(C)OC(=O)NCc1ccc(CNC(=O)c2[nH]cnc2C(=O)NCC(=O)OCc2ccccc2)cc1,39,-69,25,6,4
C[C@H](N)c1nnc(SCc2ccc(Cl)cc2Cl)o1,1,7,-6,99*,-4
CCOc1ccccc1OCC(=O)Nc1ccc(S(=O)(=O)Nc2nc(C)cc(C)n2)cc1,0,16,-4,95*,-1
COc1cccc(CNC(=O)c2ccccc2NC(=O)C2=C(C)OCCS2)c1OC,10,32,5,-10,-21
Cc1cc(Cl)ccc1OCC(O)CNCCc1ccc(S(N)(=O)=O)cc1 (stereo unspecified),4,23,-1,-24,-1
Cc1cc(C(F)(F)F)nn1Cc1n[nH]c(=S)n1-c1ccc(F)cc1,4,-4,25,37,15
COc1ccc(Oc2c(-c3ccc(O)cc3O)n[nH]c2C)cc1,-3,-8,-48,90*,3
COc1ccc(NC(=O)CN(C)C(=O)Cc2n[nH]c(=O)c3ccccc23)cc1,61*,x,17,-5,x
Cc1ccc(-c2csc(NC(=O)c3cccc(C)c3)c2C(=O)O)cc1,-7,x,47,14,x
CCC(CC)CC1CN2CCc3cc(OC)c(OC)cc3C2CC1(O)CC (stereo unspecified),-18,x,8,x,x
COc1cc(/C=N/Nc2ccc(Cl)c(C(=O)O)c2)ccc1OC(=O)c1ccc(F)cc1,4,15,-4,72,-2
COc1ccccc1C=NNC(=O)NN=Cc1ccccc1OC,-17,x,-8,x,x
CCN1CCCC1CNC(=O)CCc1nnc(CCC2CCCCC2)o1 (stereo unspecified),-3,45,-7,100*,0
CCOC(=O)C1=C(Nc2ccc(OC)cc2)C(N)=NC1=N,1,x,8,x,x
Cc1nn(Cc2ccc(Cl)cc2)c(C)c1NC(=O)CSc1nc2c(c(C(F)(F)F)n1)CCc1ccccc1-2,-5,-14,-13,98*,8
O=C(COc1ccccc1)NNC(=O)COc1ccc([N+](=O)[O-])cc1,3,-5,-3,0,20
SMILES,Cardio protect,PHOSPHO1 inh,PfGluPho inh,ALR H2O2 inh,PfM18AAP inh
CC1(C(=O)NS(=O)(=O)c2ccc(F)cc2F)CCN1C(=O)CCc1ccc(Cl)cc1Cl (stereo unspecified),0,x,x,x,x
O=C(Nc1ccc(S(=O)(=O)N2CCOCC2)cc1)c1cccc(Br)c1,-3,14,5,-19,2
CN(c1ccccc1)S(=O)(=O)c1cccc(NC(=O)c2nn(C)c(=O)c3ccccc23)c1,10,x,6,x,x
C/C(=N\Nc1nc(C)cc(C)n1)c1ccc(N2CCOCC2)cc1,5,-33,15,99*,9
CCOC(=O)c1sc2nc(N3CCOCC3)c3c(c2c1N)CCN(Cc1ccccc1)C3,2,24,-15,-9,0
CC(C)c1cc(=O)oc2c3c4c(cc12)CCCN4CCC3,6,90*,19,-11,-1
Cc1noc(NS(=O)(=O)c2ccc(NC(=O)/C=C/c3ccc(Br)cc3)cc2)c1C,-2,12,-29,91*,-14
C=CCN1C(=O)/C(=C2\SC(N3CCOCC3)=NC2=O)c2cc(Br)ccc21,76*,-7,21,-4,9
COc1ccc(CN2C(=O)C(CC(=O)NCCN3CCOCC3)CC(C(=O)N3CCOCC3)=C2C)cc1 (stereo unspecified),2,x,19,x,x
